Consider three compounds from PubChem BioAssay (EPA / NIEHS).

Active and inactive are the calls of the source. The calls were made as follows: active = hit-call score of the fitted dose curve at least 0.9, where 1 is the maximum; inactive = score below 0.9.

Common to all, as to conditions: mRNA level, 48 h; actives raise or lower the signal
Read-out in experiment [1]: Nuclear factor NF-kappa-B p105 subunit (Homo sapiens) (UniProt P19838)
Briefly: LTEA_HepaRG_NFKB1: Life Technologies and Expression Analysis (LTEA) Assay for Nuclear Factor Kappa B Subunit 1 (NFKB1) using HepaRG (AID 2283521).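 Also: TaqMan qRT-PCR transcript normalised to ACTB GAPDH and POLR2A housekeeping genes.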 The method in brief:
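Human HepaRG cells receive eight half-log concentrations, highest 100 uM, for 48 h. NFKB1 expression is then quantified by qRT-PCR and analysed for up- or down-regulation relative to 0.5% DMSO vehicle.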

Read-out in experiment [2]: Protein phosphatase 2A (PPP2R4), PTPA (gene 5524)
Briefly: LTEA_HepaRG_PPP2R4: Life Technologies and Expression Analysis (LTEA) Assay for Protein phosphatase 2A (PPP2R4) using HepaRG (AID 2283522). The method in brief: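 Gene-expression endpoint in HepaRG hepatic cells: 48 h treatment across eight half-log concentrations up to 100 uM in 0.5% DMSO. PPP2R4 mRNA by qRT-PCR, normalized to three endogenous control genes.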

Read-out in experiment [3]: Phosphatase and tensin (PTEN), PTEN (gene 5728)
Kind of experiment: LTEA_HepaRG_PTEN: Life Technologies and Expression Analysis (LTEA) Assay for Phosphatase and tensin (PTEN) using HepaRG (AID 2283523). In a few lines:
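HepaRG cells, 48 h after plating, exposed in duplicate for 48 h in serum-free induction medium to 8 half-log concentrations up to 100 uM (0.5% DMSO). PTEN mRNA by qRT-PCR, normalized to ACTB, GAPDH, POLR2A; bidirectional fit versus DMSO.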

Read-out in experiment [4]: solute carrier (SLC22A1), SLC22A1 (gene 6580)
Kind of experiment: LTEA_HepaRG_SLC22A1: Life Technologies and Expression Analysis (LTEA) Assay for solute carrier (SLC22A1) using HepaRG (AID 2283524). The method in brief: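 Differentiated human HepaRG cells in serum-free induction medium, exposed 48 h in duplicate to 8-point half-log series from 100 µM top in 0.5% DMSO. SLC22A1 mRNA by TaqMan qRT-PCR normalized to ACTB, GAPDH, POLR2A; bidirectional fit versus DMSO.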

Read-out in experiment [5]: Pyruvate Dehydrogenase Kinase 4 (PDK4), PDK4 (gene 5166)
Briefly: LTEA_HepaRG_PDK4: Life Technologies and Expression Analysis (LTEA) Assay for Pyruvate Dehydrogenase Kinase 4 (PDK4) using HepaRG (AID 2283525). In a few lines:
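HepaRG cells plated 48 h, then switched to serum-free induction medium and exposed in duplicate for 48 h to 8 half-log concentrations from 100 uM in 0.5% DMSO. PDK4 mRNA measured by qRT-PCR, normalized to ACTB, GAPDH and POLR2A; bidirectional fit versus DMSO.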

Read-out in experiment [6]: NAD(P)H dehydrogenase [quinone] 1 (NQO1), NQO1 (gene 1728)
Kind of experiment: LTEA_HepaRG_NQO1: Life Technologies and Expression Analysis (LTEA) Assay for NAD(P)H dehydrogenase [quinone] 1 (NQO1) using HepaRG (AID 2283526). In a few lines:
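Human HepaRG hepatic cells received chemicals for 48 h in serum-free induction medium with 0.5% DMSO, up to 100 uM. Expression was assessed by TaqMan qRT-PCR against housekeeping controls and fitted bidirectionally against DMSO.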

Read-out in experiment [7]: Nuclear factor erythroid 2-related factor 2 (Homo sapiens) (UniProt Q16236)
Briefly: LTEA_HepaRG_NFE2L2: Life Technologies and Expression Analysis (LTEA) Assay for Nuclear factor erythroid 2-related factor 2 (NFE2L2) Transcription Factor using HepaRG (AID 2283527).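 As to outcome: TaqMan qRT-PCR transcript level normalised to ACTB GAPDH and POLR2A housekeeping genes.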 The method in brief: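 Differentiated human HepaRG cells, serum-free induction medium, exposed 48 h in duplicate to eight half-log concentrations up to 100 uM in 0.5% DMSO. NFE2L2 mRNA by Fluidigm TaqMan qRT-PCR, normalised to ACTB, GAPDH, POLR2A; bidirectional change versus DMSO.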

Read-out in experiment [8]: succinate dehydrogenase complex iron sulfur subunit B (SDHB), SDHB (gene 6390)
Kind of experiment: LTEA_HepaRG_SDHB: Life Technologies and Expression Analysis (LTEA) Assay for succinate dehydrogenase complex iron sulfur subunit B (SDHB) using HepaRG (AID 2283528). The method in brief:
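A human HepaRG culture in serum-free induction medium received test chemicals for 48 h over an eight-point range capped at 100 uM. SDHB expression change was quantified by qRT-PCR.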

Read-out in experiment [9]: Signal transducer and activator of transcription 3 (Homo sapiens) (UniProt P40763)
Briefly: LTEA_HepaRG_STAT3: Life Technologies and Expression Analysis (LTEA) Assay for Signal transducer and activator of transcription (STAT3) using HepaRG (AID 2283529). The method in brief: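 Differentiated HepaRG cells, serum-free induction medium, dosed 48 h in duplicate, 8 half-log concentrations from 100 uM in 0.5% DMSO. STAT3 mRNA by qRT-PCR, normalised to ACTB, GAPDH, POLR2A; bidirectional fit versus DMSO.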

Read-out in experiment [10]: solute carrier (SLCO1B1), SLCO1B1 (gene 10599)
Kind of experiment: LTEA_HepaRG_SLCO1B1: Life Technologies and Expression Analysis (LTEA) Assay for solute carrier (SLCO1B1) using HepaRG (AID 2283530). The method in brief:
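Gain or loss of SLCO1B1 mRNA is fitted against the 0.5% DMSO vehicle in human HepaRG liver cells treated 48 h at up to 100 uM in half-log steps. Expression comes from qRT-PCR normalized to endogenous controls.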

Read-out in experiment [11]: sulfotransferase 2A1 (SULT2A1), SULT2A1 (gene 6822)
Kind of experiment: LTEA_HepaRG_SULT2A1: Life Technologies and Expression Analysis (LTEA) Assay for sulfotransferase 2A1 (SULT2A1) using HepaRG (AID 2283531). In a few lines:
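Cells were plated and cultured 48 h, switched to serum-free induction medium, then dosed in duplicate for 48 h (8 concentrations, max 100 uM). RNA was isolated and SULT2A1 expression measured by qRT-PCR; gain or loss of signal fitted relative to DMSO.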

Read-out in experiment [12]: Transforming Growth Factor (TGFA), TGFA (gene 7039)
Briefly: LTEA_HepaRG_TGFA: Life Technologies and Expression Analysis (LTEA) Assay for Transforming Growth Factor (TGFA) using HepaRG (AID 2283532). The method in brief: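 Differentiated HepaRG cells exposed 48 hours in serum-free induction medium, 0.5% DMSO vehicle, 8-point half-log series from 100 uM, in duplicate. TGFA mRNA by TaqMan qRT-PCR, normalised to ACTB, GAPDH, POLR2A; bidirectional fit versus DMSO.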

Read-out in experiment [13]: Transforming Growth Factor (TGFB1), TGFB1 (gene 7040)
Kind of experiment: LTEA_HepaRG_TGFB1: Life Technologies and Expression Analysis (LTEA) Assay for Transforming Growth Factor (TGFB1) Transporter using HepaRG (AID 2283533). The method in brief:
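Expression change of TGFB1 in human HepaRG cells is measured after a 48 h chemical exposure, up to 100 uM in 0.5% DMSO vehicle. Curves are fitted in both directions relative to the DMSO baseline.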

Read-out in another experiment: TIMP1, TIMP1 (gene 7076)
Briefly: LTEA_HepaRG_TIMP1: Life Technologies and Expression Analysis (LTEA) Assay for TIMP1 using HepaRG (AID 2283534).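 Also: TaqMan qRT-PCR signal normalized to ACTB GAPDH and POLR2A housekeeping genes.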 In a few lines: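 We dosed human liver HepaRG cultures for 48 hours with up to 100 uM test chemical and measured TIMP1 expression by qRT-PCR. Activity in either direction is fitted relative to the 0.5% DMSO vehicle.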

Read-out in experiment [14]: Tumor necrosis factor receptor 1 (TNFRSF1A), TNFRSF1A (gene 7132)
Kind of experiment: LTEA_HepaRG_TNFRSF1A: Life Technologies and Expression Analysis (LTEA) Assay for Tumor necrosis factor receptor 1 (TNFRSF1A) using HepaRG (AID 2283535). The method in brief:
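Expression of TNFRSF1A in human HepaRG liver cells was measured by qRT-PCR 48 h after chemical dosing (maximum 100 uM). Bidirectional curve fitting used 0.5% DMSO as baseline.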

Read-out in experiment [15]: Thyroid Hormone Responsive (THRSP), THRSP (gene 7069)
Kind of experiment: LTEA_HepaRG_THRSP: Life Technologies and Expression Analysis (LTEA) Assay for Thyroid Hormone Responsive (THRSP) using HepaRG (AID 2283536). In a few lines:
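Differentiated HepaRG cells treated 48 h in serum-free induction medium with 8 half-log concentrations up to 100 uM (0.5% DMSO), duplicates. THRSP mRNA by TaqMan qRT-PCR normalised to ACTB, GAPDH, POLR2A; bidirectional fit versus DMSO.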

Read-out in experiment [16]: UDP glucuronosyltransferase (UGT1A1), UGT1A1 (gene 54658)
Kind of experiment: LTEA_HepaRG_UGT1A1: Life Technologies and Expression Analysis (LTEA) Assay for UDP glucuronosyltransferase (UGT1A1) using HepaRG (AID 2283538). In a few lines: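 Human liver HepaRG cultures receive test chemical for 48 h, up to 100 uM in 0.5% DMSO, with phenobarbital induction controls. UGT1A1 mRNA is measured by qRT-PCR and normalized to ACTB, GAPDH and POLR2A.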

Read-out in experiment [17]: UDP glucuronosyltransferase (UGT1A6), UGT1A6 (gene 54578)
Briefly: LTEA_HepaRG_UGT1A6: Life Technologies and Expression Analysis (LTEA) Assay for UDP glucuronosyltransferase (UGT1A6) using HepaRG (AID 2283539). The method in brief:
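Endpoint is UGT1A6 transcript induction or loss in a human liver cell line, quantified by TaqMan qRT-PCR 48 h after dosing. Concentrations ran from 100 uM downward in half-log steps in 0.5% DMSO; activity was fitted in both directions versus vehicle.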

Read-out in experiment [18]: X-box binding protein 1 (XBP1), XBP1 (gene 7494)
Briefly: LTEA_HepaRG_XBP1: Life Technologies and Expression Analysis (LTEA) Assay for X-box binding protein 1 (XBP1) using HepaRG (AID 2283540). In a few lines: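 Human HepaRG monolayers receive test chemical for 48 h across an eight-point half-log series starting at 100 uM. XBP1 mRNA gain or loss is scored against DMSO by qRT-PCR.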

Read-out in experiment [19]: Cellular tumor antigen p53 (Homo sapiens) (UniProt P04637)
Briefly: LTEA_HepaRG_TP53: Life Technologies and Expression Analysis (LTEA) Assay for Tumor Protein P53 (TP53) using HepaRG (AID 2283537). The method in brief:
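Gain or loss of TP53 mRNA signal is scored relative to 0.5% DMSO after 48 h chemical treatment of HepaRG liver cells, tested in duplicate at eight half-log concentrations up to 100 uM.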

Nuclear factor erythroid 2-related factor 2 (Homo sapiens), sequence (Q16236 whole entry, looked up): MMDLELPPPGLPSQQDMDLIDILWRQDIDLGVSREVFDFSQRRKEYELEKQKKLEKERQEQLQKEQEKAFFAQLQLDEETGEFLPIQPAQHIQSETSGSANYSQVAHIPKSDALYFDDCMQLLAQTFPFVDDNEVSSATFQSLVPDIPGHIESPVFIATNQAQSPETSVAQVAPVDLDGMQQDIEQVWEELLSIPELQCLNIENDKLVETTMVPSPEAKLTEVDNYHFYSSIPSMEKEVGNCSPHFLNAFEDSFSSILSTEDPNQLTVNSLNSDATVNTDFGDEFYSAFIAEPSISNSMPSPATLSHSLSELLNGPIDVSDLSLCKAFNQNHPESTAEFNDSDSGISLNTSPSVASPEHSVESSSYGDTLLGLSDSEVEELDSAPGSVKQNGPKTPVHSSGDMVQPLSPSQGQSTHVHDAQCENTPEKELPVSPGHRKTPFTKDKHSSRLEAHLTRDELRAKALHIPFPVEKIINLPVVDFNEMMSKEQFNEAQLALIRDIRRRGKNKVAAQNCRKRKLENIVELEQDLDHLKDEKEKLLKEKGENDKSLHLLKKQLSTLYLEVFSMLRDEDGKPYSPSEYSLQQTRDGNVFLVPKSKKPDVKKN
Nuclear factor NF-kappa-B p105 subunit (Homo sapiens), sequence (P19838 whole entry, looked up): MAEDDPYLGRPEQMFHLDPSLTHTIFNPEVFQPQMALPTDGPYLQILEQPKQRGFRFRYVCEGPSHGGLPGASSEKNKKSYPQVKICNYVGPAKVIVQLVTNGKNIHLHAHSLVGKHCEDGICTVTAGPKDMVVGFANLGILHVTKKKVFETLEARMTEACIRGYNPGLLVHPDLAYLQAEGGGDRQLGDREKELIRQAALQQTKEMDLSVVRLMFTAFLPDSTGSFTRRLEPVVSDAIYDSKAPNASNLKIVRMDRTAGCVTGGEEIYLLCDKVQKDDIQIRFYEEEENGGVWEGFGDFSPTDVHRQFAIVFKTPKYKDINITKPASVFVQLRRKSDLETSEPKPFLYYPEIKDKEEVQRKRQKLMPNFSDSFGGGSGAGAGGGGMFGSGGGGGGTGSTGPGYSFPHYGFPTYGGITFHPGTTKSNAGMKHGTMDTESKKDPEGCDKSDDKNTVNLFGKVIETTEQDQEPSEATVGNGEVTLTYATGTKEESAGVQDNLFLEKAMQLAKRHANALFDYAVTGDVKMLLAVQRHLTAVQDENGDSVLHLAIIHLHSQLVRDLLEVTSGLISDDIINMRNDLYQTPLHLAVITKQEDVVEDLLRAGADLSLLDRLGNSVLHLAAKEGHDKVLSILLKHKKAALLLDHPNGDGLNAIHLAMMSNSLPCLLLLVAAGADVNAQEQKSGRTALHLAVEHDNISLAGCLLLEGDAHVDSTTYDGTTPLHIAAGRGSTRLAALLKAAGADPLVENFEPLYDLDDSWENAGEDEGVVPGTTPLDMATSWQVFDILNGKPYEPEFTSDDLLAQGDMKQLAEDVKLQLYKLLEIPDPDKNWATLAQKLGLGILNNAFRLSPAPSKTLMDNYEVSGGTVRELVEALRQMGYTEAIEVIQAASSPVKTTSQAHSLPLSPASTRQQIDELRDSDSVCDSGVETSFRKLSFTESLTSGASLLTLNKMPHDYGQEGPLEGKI
Signal transducer and activator of transcription 3 (Homo sapiens), sequence (P40763 whole entry, looked up): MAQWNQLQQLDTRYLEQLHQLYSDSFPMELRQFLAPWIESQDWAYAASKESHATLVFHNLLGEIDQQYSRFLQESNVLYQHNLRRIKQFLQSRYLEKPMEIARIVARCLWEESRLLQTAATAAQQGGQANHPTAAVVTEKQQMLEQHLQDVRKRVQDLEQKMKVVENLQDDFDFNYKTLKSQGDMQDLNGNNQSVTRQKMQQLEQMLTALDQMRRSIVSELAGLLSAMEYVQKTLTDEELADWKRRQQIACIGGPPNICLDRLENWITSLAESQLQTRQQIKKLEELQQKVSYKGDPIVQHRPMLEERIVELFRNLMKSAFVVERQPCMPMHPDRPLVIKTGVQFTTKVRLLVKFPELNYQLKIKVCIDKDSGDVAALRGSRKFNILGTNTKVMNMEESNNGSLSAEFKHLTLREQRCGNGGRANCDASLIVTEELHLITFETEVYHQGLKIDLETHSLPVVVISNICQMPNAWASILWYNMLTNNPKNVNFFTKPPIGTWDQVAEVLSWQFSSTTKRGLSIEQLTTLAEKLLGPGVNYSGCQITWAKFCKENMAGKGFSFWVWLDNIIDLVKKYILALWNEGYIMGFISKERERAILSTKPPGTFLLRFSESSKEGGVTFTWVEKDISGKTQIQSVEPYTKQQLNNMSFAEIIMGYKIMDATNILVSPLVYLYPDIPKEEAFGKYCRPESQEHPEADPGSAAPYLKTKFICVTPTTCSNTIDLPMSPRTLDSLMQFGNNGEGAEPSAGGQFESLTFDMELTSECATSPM
Cellular tumor antigen p53 (Homo sapiens), sequence (P04637 whole entry, looked up): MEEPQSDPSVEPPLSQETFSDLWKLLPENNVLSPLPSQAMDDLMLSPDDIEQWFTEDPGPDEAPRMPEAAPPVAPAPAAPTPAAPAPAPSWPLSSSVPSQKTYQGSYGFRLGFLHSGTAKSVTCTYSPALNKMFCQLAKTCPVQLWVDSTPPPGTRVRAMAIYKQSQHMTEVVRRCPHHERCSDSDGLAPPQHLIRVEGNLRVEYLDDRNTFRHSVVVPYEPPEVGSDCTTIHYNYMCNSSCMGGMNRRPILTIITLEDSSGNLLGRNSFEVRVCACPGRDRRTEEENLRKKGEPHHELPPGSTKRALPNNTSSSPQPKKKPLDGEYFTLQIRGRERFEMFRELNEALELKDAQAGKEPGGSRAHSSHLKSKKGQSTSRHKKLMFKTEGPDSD

Consider `O=C(O)c1ccccc1C(c1ccc(O)cc1)c1ccc(O)cc1`, for which the result in experiment [1], in [2], in experiment [3], in experiment [4], in experiment [5] and in experiment [6] was inactive. Also, the result in experiment [7], in [8], in experiment [9], in experiment [10], in experiment [11] and in experiment [12] was inactive. For the same compound, the outcome in [13] is “inactive”; with TIMP1, TIMP1 (gene 7076), “inactive”; in [14], “inactive”; in experiment [15], “inactive”; in experiment [16], “inactive”; in experiment [17], “inactive”. Besides, in experiment [18], the call was inactive.
In the case of `CCCCCCCCCCCCc1ccccc1S(=O)(=O)O`, the outcome is “inactive” in [1]; “inactive” in experiment [6]; “inactive” in experiment [8]; “inactive” in experiment [9]; “inactive” in [13]; “inactive” in the experiment with TIMP1, TIMP1 (gene 7076). The result in experiment [14], in [17] and in experiment [18] was inactive. Moreover, the AC50 in experiment [2] was 21.2 µM (active); in experiment [3] it was 12 µM (active); in experiment [4] it was 93.2 µM (active); in experiment [5], 10.8 µM (active); in experiment [7], 19.9 µM (active); in experiment [10], 79.6 µM (active). Further, the AC50 was 83.4 µM (active) in experiment [11]; 32.5 µM (active) in experiment [12]; 5.53 µM (active) in [15]; 58.1 µM (active) in experiment [19]; 12 µM (active) in experiment [16].
With `O=c1c(-c2ccc(O)cc2)coc2cc(O)ccc12`, the outcome in experiment [1], in experiment [2], in experiment [3], in experiment [4], in experiment [5] and in [6] was inactive. Besides, the compound was called inactive in experiment [7], in experiment [8], in experiment [9], in [10], in [11] and in experiment [13]. Moreover, the outcome in the experiment with TIMP1, TIMP1 (gene 7076) is “inactive”; in experiment [14], “inactive”; in experiment [15], “inactive”; in experiment [16] it was “inactive”; in [17], “inactive”; in experiment [18] it was “inactive”.

For orientation: AC50 means the midpoint of the concentration-response curve, whichever way the signal moves.
